In ChEMBL document CHEMBL2218924, “A broad activity screen in support of a chemogenomic map for kinase signalling research and drug discovery” (Biochem J, 2013):

Key:
[1] = target: T1, Ephrin type-B receptor 1 (Homo sapiens) (UniProt P54762); conditions: at 10 µM
T1 sequence (whole entry): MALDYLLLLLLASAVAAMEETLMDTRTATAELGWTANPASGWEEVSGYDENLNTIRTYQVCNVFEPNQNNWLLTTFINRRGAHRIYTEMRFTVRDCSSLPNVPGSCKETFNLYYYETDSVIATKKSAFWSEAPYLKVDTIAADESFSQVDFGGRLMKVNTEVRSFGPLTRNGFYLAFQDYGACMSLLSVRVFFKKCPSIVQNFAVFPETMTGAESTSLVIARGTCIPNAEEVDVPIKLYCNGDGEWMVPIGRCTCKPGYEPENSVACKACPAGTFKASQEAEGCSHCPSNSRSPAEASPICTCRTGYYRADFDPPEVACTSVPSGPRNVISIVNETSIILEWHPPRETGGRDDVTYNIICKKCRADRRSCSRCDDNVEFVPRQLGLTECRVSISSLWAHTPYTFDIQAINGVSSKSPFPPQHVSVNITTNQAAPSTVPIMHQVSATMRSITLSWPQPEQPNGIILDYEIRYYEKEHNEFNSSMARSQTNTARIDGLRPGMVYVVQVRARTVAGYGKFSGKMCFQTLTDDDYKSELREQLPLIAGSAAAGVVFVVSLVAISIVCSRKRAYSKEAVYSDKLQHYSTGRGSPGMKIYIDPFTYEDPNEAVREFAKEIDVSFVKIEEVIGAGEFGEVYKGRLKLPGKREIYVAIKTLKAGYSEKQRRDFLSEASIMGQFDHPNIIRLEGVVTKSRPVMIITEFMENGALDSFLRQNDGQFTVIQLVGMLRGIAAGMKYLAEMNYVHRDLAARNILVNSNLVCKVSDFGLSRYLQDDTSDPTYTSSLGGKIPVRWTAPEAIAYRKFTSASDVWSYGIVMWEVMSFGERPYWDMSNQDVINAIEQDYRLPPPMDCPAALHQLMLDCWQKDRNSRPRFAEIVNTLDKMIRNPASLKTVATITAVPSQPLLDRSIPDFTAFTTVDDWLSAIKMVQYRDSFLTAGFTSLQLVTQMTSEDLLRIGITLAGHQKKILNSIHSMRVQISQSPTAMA

[2] = target: T2, Ephrin type-B receptor 2 (Homo sapiens) (UniProt P29323); conditions: at 1 µM
T2 sequence (whole entry): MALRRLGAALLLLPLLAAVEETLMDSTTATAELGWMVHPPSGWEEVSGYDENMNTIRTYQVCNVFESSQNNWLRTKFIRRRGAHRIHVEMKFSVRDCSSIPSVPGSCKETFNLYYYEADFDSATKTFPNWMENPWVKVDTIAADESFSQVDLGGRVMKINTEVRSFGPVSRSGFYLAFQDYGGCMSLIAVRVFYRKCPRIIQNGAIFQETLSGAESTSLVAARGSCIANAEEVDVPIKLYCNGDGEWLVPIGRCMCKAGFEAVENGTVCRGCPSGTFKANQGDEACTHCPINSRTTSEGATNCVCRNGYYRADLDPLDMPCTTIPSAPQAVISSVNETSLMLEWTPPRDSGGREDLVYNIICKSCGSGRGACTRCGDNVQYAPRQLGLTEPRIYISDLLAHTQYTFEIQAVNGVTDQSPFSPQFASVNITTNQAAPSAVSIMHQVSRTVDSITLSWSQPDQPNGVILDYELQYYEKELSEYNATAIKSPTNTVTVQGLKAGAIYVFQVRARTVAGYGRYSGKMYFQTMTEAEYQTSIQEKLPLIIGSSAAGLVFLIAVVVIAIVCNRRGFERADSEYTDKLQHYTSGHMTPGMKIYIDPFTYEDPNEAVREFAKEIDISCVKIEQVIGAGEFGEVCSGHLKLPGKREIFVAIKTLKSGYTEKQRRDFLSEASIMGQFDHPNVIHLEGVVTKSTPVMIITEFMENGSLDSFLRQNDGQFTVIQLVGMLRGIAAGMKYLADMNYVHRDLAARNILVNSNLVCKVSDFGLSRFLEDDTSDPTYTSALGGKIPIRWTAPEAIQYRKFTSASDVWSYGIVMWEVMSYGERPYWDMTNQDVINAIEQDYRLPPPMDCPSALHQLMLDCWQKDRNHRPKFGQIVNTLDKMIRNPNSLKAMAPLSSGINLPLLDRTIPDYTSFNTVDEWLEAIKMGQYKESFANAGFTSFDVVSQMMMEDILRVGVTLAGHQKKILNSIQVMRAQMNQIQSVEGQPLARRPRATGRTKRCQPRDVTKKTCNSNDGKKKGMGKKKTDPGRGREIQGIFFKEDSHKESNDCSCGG

[3] = target: T2, Ephrin type-B receptor 2 (Homo sapiens); conditions: at 10 µM
[4] = target: T3, Ephrin type-B receptor 3 (Homo sapiens) (UniProt P54753); conditions: at 1 µM
T3 sequence (whole entry): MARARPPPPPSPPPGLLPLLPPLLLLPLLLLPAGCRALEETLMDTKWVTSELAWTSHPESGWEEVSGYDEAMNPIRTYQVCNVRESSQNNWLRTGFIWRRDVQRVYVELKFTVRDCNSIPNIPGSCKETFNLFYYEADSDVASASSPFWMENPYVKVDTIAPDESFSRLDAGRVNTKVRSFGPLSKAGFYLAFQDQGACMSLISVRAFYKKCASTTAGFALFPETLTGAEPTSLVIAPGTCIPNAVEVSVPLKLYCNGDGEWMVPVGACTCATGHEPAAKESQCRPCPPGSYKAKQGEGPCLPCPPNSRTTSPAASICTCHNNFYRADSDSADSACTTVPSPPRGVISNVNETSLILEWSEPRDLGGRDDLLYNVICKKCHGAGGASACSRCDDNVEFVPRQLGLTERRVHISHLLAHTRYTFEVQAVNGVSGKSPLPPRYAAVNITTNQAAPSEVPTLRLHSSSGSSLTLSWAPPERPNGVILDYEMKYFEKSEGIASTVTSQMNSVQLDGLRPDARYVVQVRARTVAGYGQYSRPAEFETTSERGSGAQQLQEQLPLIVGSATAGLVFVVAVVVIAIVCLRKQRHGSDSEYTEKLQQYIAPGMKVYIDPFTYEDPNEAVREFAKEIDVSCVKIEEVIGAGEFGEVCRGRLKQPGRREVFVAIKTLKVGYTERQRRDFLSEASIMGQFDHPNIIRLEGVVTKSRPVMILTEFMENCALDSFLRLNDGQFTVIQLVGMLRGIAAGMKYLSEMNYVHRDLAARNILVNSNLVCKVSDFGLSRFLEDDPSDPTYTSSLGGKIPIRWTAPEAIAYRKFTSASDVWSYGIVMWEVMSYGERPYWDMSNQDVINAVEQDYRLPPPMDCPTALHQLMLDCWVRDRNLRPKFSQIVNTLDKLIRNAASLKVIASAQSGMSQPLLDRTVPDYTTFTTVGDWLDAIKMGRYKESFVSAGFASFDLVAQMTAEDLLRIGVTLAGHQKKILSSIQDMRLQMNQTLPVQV

[5] = target: T3, Ephrin type-B receptor 3 (Homo sapiens); conditions: at 10 µM
[6] = target: T4, Ephrin type-B receptor 4 (Homo sapiens) (UniProt P54760); conditions: at 1 µM
T4 sequence (whole entry): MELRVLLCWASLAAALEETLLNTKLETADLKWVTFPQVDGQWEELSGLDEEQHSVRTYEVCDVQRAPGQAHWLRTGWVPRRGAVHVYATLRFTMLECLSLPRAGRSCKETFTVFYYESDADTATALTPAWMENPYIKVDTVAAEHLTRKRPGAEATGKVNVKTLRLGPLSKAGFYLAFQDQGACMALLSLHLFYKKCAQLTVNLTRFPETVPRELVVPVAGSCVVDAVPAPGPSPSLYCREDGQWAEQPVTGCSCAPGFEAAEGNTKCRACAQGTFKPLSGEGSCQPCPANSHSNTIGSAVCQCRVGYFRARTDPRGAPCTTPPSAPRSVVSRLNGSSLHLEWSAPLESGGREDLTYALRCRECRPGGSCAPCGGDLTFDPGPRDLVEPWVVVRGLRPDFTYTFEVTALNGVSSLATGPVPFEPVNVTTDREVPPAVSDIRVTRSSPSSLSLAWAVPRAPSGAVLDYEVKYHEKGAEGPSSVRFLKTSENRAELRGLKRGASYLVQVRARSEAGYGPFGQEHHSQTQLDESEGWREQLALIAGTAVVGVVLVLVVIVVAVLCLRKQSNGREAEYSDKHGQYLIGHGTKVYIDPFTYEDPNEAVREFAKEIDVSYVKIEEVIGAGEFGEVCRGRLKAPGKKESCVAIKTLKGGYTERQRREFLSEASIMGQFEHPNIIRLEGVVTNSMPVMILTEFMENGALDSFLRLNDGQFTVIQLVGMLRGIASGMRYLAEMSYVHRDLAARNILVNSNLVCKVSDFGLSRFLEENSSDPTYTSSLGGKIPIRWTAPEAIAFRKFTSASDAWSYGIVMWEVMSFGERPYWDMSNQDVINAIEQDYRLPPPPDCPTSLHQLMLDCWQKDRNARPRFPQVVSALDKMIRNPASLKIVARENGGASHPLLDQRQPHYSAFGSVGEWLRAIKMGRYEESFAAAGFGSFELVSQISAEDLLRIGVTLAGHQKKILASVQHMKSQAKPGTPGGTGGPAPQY

[7] = target: T4, Ephrin type-B receptor 4 (Homo sapiens); conditions: at 10 µM
[8] = target: Receptor tyrosine-protein kinase erbB-4 (Homo sapiens) (UniProt Q15303); conditions: at 1 µM
Chain of Receptor tyrosine-protein kinase erbB-4 (Homo sapiens) (Q15303 whole entry): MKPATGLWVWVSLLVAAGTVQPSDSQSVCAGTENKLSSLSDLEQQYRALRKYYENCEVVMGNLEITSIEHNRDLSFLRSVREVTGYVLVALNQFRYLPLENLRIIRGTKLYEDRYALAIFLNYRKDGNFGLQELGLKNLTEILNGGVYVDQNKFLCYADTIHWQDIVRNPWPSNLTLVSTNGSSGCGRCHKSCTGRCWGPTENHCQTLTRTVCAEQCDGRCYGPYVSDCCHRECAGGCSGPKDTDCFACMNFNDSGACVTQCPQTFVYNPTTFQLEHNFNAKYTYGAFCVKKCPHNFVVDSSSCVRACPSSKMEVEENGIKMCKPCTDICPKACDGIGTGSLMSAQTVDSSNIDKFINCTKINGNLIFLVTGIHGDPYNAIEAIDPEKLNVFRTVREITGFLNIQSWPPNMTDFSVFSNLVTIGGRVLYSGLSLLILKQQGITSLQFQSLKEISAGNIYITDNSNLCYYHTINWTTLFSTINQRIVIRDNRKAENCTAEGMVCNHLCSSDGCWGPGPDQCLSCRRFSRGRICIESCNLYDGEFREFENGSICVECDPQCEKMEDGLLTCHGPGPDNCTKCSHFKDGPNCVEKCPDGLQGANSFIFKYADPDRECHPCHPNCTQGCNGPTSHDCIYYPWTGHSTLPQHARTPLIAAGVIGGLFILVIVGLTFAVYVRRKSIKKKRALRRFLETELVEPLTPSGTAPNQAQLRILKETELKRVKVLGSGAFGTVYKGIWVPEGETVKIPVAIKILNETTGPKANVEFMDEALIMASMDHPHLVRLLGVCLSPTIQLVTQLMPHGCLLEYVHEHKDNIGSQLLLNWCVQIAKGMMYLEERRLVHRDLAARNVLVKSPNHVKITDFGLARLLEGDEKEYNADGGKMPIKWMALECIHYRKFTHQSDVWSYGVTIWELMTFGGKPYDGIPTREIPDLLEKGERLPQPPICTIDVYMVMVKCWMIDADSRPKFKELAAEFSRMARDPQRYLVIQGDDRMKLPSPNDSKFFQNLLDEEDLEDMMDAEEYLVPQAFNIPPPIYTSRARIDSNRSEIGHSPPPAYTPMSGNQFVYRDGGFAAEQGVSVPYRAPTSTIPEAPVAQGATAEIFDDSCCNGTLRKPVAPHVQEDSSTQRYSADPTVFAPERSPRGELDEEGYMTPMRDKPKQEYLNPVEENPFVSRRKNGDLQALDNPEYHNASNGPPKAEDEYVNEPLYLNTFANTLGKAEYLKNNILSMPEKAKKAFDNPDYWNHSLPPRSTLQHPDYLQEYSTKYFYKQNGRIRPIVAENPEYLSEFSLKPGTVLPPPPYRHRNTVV

[9] = target: Receptor tyrosine-protein kinase erbB-4 (Homo sapiens) (UniProt Q15303); conditions: at 10 µM
[10] = target: Focal adhesion kinase 1 (Homo sapiens) (UniProt Q05397); conditions: at 1 µM
Chain of Focal adhesion kinase 1 (Homo sapiens) (Q05397 2-1052 limits assumed): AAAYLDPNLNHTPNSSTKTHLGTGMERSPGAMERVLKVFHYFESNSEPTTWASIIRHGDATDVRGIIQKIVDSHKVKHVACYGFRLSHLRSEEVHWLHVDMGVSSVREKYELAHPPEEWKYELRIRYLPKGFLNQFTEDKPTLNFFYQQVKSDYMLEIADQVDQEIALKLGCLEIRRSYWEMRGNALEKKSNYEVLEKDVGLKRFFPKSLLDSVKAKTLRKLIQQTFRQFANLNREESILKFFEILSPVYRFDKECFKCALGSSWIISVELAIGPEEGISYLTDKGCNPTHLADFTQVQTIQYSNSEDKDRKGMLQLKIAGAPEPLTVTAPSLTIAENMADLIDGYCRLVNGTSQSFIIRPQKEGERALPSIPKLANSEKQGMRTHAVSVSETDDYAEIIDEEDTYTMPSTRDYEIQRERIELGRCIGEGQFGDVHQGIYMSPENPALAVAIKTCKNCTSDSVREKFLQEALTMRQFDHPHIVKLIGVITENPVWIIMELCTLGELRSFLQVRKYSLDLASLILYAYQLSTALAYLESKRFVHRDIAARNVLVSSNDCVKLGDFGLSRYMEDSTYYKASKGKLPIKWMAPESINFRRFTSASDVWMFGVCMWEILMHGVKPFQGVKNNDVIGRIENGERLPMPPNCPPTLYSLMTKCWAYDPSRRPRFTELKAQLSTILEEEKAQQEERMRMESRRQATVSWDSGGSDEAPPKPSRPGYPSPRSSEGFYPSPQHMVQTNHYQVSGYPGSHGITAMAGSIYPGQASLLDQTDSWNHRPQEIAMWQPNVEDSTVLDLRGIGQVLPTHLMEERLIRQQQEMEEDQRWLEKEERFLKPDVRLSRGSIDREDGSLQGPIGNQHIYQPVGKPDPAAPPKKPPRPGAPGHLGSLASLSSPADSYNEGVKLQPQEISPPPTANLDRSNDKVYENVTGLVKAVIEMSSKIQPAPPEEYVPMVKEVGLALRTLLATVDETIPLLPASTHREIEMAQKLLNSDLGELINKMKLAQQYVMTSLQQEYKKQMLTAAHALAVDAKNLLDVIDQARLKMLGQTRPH

CC#CC(=O)Nc1cc2c(Nc3ccc(F)c(Cl)c3)ncnc2cn1
residual activity [1]: 98%
residual activity [2]: 110%
residual activity [3]: 107%
residual activity [4]: 115% (inactive)
residual activity [5]: 102%
residual activity [6]: 87%
residual activity [7]: 108%
residual activity [8]: 16%
residual activity [9]: 14%
residual activity [10]: 133%
